Source: PubChem BioAssay (NCATS)
Results filed as inconclusive are left out. The source made the active and inactive calls. Calls follow the shape of the full dose curve. Residues, ends and D or L forms follow the SMILES beside them. *: point of attachment. Hexanoyl = CCCCCC(=O)*

Experiment: qHTS for inhibitors of Rabies Virus screened against the NCATS CANVASS Library (AID 1347402); also: 0% is about no effect
Settings: Rabies virus infection cell assay; series mostly up to 45.9 µM; activity change, negative = inhibition: at the top concentration
For `O=C1c2c(O)cc(O)cc2O[C@@H](c2ccc(O)cc2)[C@@H]1c1c(O)cc(O)c2c(=O)cc(-c3ccc(O)c(O)c3)oc12`, the “activity change, negative = inhibition” value was 4.05% (inactive).
In the case of `COc1cc(O)c2c3c(c(O)cc(C)c13)C(=O)OC2`, the “activity change, negative = inhibition” value is reported as -1.84% (inactive).
For `C[C@@H]1C(=O)[C@]23CC[C@H]1C[C@]21O[C@H]2C(C)(C)C=CC(=O)[C@]23COC1=O`, the “activity change, negative = inhibition” value was -15.3% (inactive).
In the case of `C/C1=C/[C@@H](C)[C@H](O)[C@@H](O)/C=C/CC/C=C/C(=O)O[C@@H]1[C@H](C)C(=O)CCCC1CC(=O)NC(=O)C1`, the “activity change, negative = inhibition” value is reported as -1.67% (inactive).
With `C[C@@]12CCC[C@@](C)(C(=O)O)[C@H]1C[C@@H](O)[C@]13C[C@H]4C[C@H](O[C@@]4(C)C1)[C@@H]23` the “activity change, negative = inhibition” value was 1.5% (inactive).
For `CCCCCC(=O)N[C@@H](CC(C)C)C(=O)N[C@H](C=O)CCC(=O)O` (Hexanoyl-Leu-Glu-aldehyde), the “activity change, negative = inhibition” value was 5.6% (inactive).
In the case of `O=C(O)CC1OC(=O)c2c(O)cccc21` (stereo not given), the “activity change, negative = inhibition” value is reported as 3.89% (inactive).
With `O=C(O)[C@@]12COC3(O)C1CCN1CC[C@H]3[C@@H]1c1c2[nH]c2ccccc12` the “activity change, negative = inhibition” value was -9.84% (inactive).
In the case of `C[C@]12CC[C@]3(C1)[C@H](CC2=O)CC(OC(=O)c1ccccc1)[C@H]1[C@@](CO)(C(=O)O)CCC[C@@]13C` (stereo not given in full), the “activity change, negative = inhibition” value is reported as -3.93% (inactive).
In the case of `C=C1/C=C\C(CCC)=C\c2csc(n2)C(C)NC(=O)C[C@@]2(CC(=O)O)CCC(=C)[C@H](C1)S2` (stereo not given in full), the “activity change, negative = inhibition” value is reported as -15.5% (inactive).
With `COc1ccc([C@@H]2c3cc4c(cc3C[C@H](C)C2C)OCO4)cc1OC` (stereo not given in full) the “activity change, negative = inhibition” value was -29.4% (inactive).
With `CCC(C)=C1OC(=O)[C@H](C)[C@H](O)[C@H](Cc2cccnc2)NC(=O)C(NC(=O)c2ncccc2O)C(C)OC1=O` (stereo not given in full) the “activity change, negative = inhibition” value was -2.69% (inactive).
In the case of `C=CC(C)(C)C(=O)[C@@H](C)[C@@H]1CC[C@@](C)(C=C)O1`, the “activity change, negative = inhibition” value is reported as 11.4% (inactive).
In the case of `CC(C)=CCC[C@]1(C)[C@H]2CC(=O)[C@@]3(CO3)[C@@H]1C2`, the “activity change, negative = inhibition” value is reported as -12.5% (inactive).
With `C/C=C/C=C/C1(O)C2C=C3C(=O)CC45C(=O)C(O)=C(C)C(=O)C4C1C1(C(=O)C(O)=C(C)C(=O)C351)C2C` (stereo not given) the “activity change, negative = inhibition” value was 1.29% (inactive).
With `C[C@@]12CCC[C@@](C)(C(=O)O)[C@H]1CC[C@@]13C[C@@H](CC[C@H]12)[C@](C)(O)C3` the “activity change, negative = inhibition” value was -1.37% (inactive).
With `CC(O)/C=C/C1(O)C(C)(C)CC(O)CC1(C)O` (stereo not given) the “activity change, negative = inhibition” value was -1.96% (inactive).
In the case of `C/C(=C\CC/C(C)=C/CC[C@]1(C)CCc2cc(O)cc(C)c2O1)CC/C=C(\C)C(=O)O`, the “activity change, negative = inhibition” value is reported as -24.6% (inactive).
With `C/C=C1/CC[C@@H]2c3[nH]c4ccccc4c3CCN2C1` the “activity change, negative = inhibition” value was -12.7% (inactive).
In the case of `CC1=CC[C@@]2(C[C@@H]1O)[C@@H](C(=O)O)CC[C@H]2C(C)C`, the “activity change, negative = inhibition” value is reported as -17.5% (inactive).
In the case of `CC(C)=CCC[C@]12c3cc4c(cc3CC[C@@]1(C)[C@H](C)CC[C@@H]2O)[nH]c1ccccc14`, the “activity change, negative = inhibition” value is reported as -2.51% (inactive).
For `CO[C@@H]1[C@H](O)[C@@H](C)O[C@@H](OC[C@@H]2C(C)OC(=O)/C=C/[C@H](C)C(O[C@@H]3O[C@H](C)CC4(OC(=O)O[C@@H]4C)C3O)[C@@H](C)CC(C)C(=O)CC[C@H]3OC23)[C@@H]1OC` (stereo not given in full), the “activity change, negative = inhibition” value was -1.19% (inactive).
With `C=C1CC[C@@H](O[C@H]2C[C@@](O)([C@H](C)NC(=O)c3[nH]c(C)c(Cl)c3Cl)[C@H](O)[C@@H](C)O2)[C@@H]2C=C[C@H](C)C(/C(O)=C3/C(=O)[C@H](C(C)C)N([C@@H]4O[C@H](C)[C@H](OC(N)=O)[C@H](OC(C)=O)[C@@H]4OC)C3=O)[C@@H]12` (stereo not given in full) the “activity change, negative = inhibition” value was -1.08% (inactive).
For `CN1C(=O)C(=O)N2C(=C[C@]3(c4c[nH]c5ccccc45)c4ccccc4N[C@H]23)C1=O`, the “activity change, negative = inhibition” value was -6.33% (inactive).
In the case of `CC(=O)c1c(C)cc2c(c1O)C(=O)c1c(O)cc(O)cc1C2=O`, the “activity change, negative = inhibition” value is reported as 4.1% (inactive).
For `O=c1cc(-c2ccc(O)cc2)oc2c([C@@H]3OC(CO)[C@H](O)[C@@H](O)[C@H]3O)c(O)cc(O)c12` (stereo not given in full), the “activity change, negative = inhibition” value was 9.44% (inactive).
For `O=Cc1ccc2n1C[C@@]1(C[C@H](O)[C@H](O)CO1)OC2`, the “activity change, negative = inhibition” value was 10.3% (inactive).
With `C=C(NC(=O)c1csc(-c2nc3c(cc2O)-c2nc(cs2)C(=O)NC(C(C)O)C(=O)N/C(=C(\C)O)c2nc(cs2)C(=O)NC2c4nc(cs4)C(=O)NC(COC(=O)c4c5c6c(cccc6n4O)COC(=O)[C@@H](OC4C[C@](C)(O)[C@H](N(C)C)[C@H](C)O4)C2OC5)c2nc-3cs2)n1)C(N)=O` (stereo not given in full) the “activity change, negative = inhibition” value was 38.6% (inactive).
For `CC[C@@H]1C[C@@]2(CC)OC(=O)[C@@]3(CC)OC(=O)[C@@H]1[C@@H]23`, the “activity change, negative = inhibition” value was -0.942% (inactive).
For `COC1C(O)C(OC(N)=O)C(Oc2ccc3c(O)c(NC(=O)c4ccc(O)c(CC=C(C)C)c4)c(=O)oc3c2C)OC1(C)C` (stereo not given), the “activity change, negative = inhibition” value was 5.89% (inactive).
For `C=C[C@@]1(C)CC[C@@H]([C@H](C)C(=O)/C=C/C(C)(C)O)O1`, the “activity change, negative = inhibition” value was -16.7% (inactive).
For `C=C[C@](Cl)(CBr)CCC=C(C)C`, the “activity change, negative = inhibition” value was -1.66% (inactive).
For `[C-]#[N+][C@@]12C(=O)[C@@H]3[C@@H](O[C@@]4(C(=O)N(C)c5cccc1c54)C3(C)C)C(=O)[C@@]2(C)C=C`, the “activity change, negative = inhibition” value was 42.5% (inactive).
For `COc1cc2c(cc1OC)[C@@H](c1ccc3c(c1)OCO3)C(C)[C@@H](C)C2=O` (stereo not given in full), the “activity change, negative = inhibition” value was -22% (inactive).
In the case of `C/C1=C/[C@@H](C)[C@H](O)[C@@H](O)/C=C/CC/C=C/C(=O)O[C@@H]1[C@H](C)C(=O)/C=C/CC1CC(=O)NC(=O)C1`, the “activity change, negative = inhibition” value is reported as 11.6% (inactive).
With `C/C=C/C1C=CC2CC(C)CC(C)C2C1C(=O)CC(=O)NC(CO)C/C=C/CCCCC` (stereo not given) the “activity change, negative = inhibition” value was -19% (inactive).
For `Oc1ccc(/C=C2/c3cc(O)cc(O)c3C(c3ccc(O)cc3)[C@H]2c2cc(O)cc(O)c2)cc1` (stereo not given in full), the “activity change, negative = inhibition” value was -8.29% (inactive).
For `C[C@@H](CCC[C@]1(C)C(=O)C=C[C@]23C[C@H]4C[C@H](O[C@@]4(C)C2)C31)C(=O)N[C@@H](CO)C(=O)O` (stereo not given in full), the “activity change, negative = inhibition” value was 15.6% (inactive).
In the case of `C1=C2CCCN[C@@H]2[C@@H]2CCN3CCCC[C@@H]3[C@H](C1)C2`, the “activity change, negative = inhibition” value is reported as -19.2% (inactive).
With `COC1C(C)OC(OCC23C[C@@H]4[C@H](C)CC[C@H]4C4(C=O)CC2C=C(C(C)C)C34C(=O)O)[C@@H](O)[C@H]1O` (stereo not given in full) the “activity change, negative = inhibition” value was 2.68% (inactive).
